Screening data from PubChem BioAssay.
DT40 TDP1 CPT = growth inhibition of DT40 Tdp1-/-;hTDP1 cells with camptothecin (screen for TDP1 inhibitors); 12% of 420,000 active; AID 686979; chicken DT40 Tdp1-/-;hTDP1 cells + 20 nM CPT, ATP luminescence, 48 h; Potency, µM (doses to about 46.2 µM), most hits filed as inhibitors; also: nearly all actives have a fitted effect of over 55% in size
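Cell growth measured by CellTiter-Glo luminescence after a minimum 48 h, 37 C compound exposure with 20 nM CPT in Tdp1-knockout DT40 cells stably expressing hTDP1, seeded 400/well; qHTS titration format.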
MCF10A rerep = inducers of DNA re-replication in MCF 10A breast cells; MCF 10A DNA re-replication, Hoechst nuclear intensity, 48 h; Potency, µM (titrated, usually from 46.1 µM), most hits filed as activators; 2.9% of 350,000 active; AID 624296; also: nearly all actives have a fitted effect of over 50% in size
SW480 rerep = inducers of DNA re-replication in SW480 colon cancer cells; SW480 DNA re-replication, Hoechst DNA content imaging, 48 h; Potency, µM (top dose mostly 46.1 µM), hits mostly activators; 1.8% of 340,000 active; also: nearly all actives have a fitted effect of over 55% in size
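Hoechst fluorescence of nuclei (405 nm excitation, 500-530 nm emission) measured by plate-scanning imager after 48 hr compound exposure at 37 C; re-replication scored as increased number of nuclei with elevated intensity.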
DT40 TDP1 no CPT = qHTS for Inhibitors of human tyrosyl-DNA phosphodiesterase 1 (TDP1): qHTS in cells in absence of CPT; DT40 Tdp1-/- hTDP1 cells, no CPT, ATP luminescence, 48 h; Potency, µM (series often up to 46.2 µM), hits mostly inhibitors; 15% of 420,000 active; AID 686978, 2013; also: nearly all actives have a fitted effect of over 55% in size
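Growth of hTDP1-complemented DT40 Tdp1-knockout cells is measured by ATP luminescence after at least 48 hr compound exposure at 37 °C, with DMSO substituting for the 20 nM CPT used in the parallel screen.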
IL-1B inflam inh = blocks inflammasome-driven IL-1 beta release; THP-1 LPS/ATP IL-1B secretion, AlphaLISA, 16 h; active compounds read low; activity change, % at 57.5 µM; 4.7% of 360,000 active; AID 743279; in the data active = activity change below about -50%; inconclusive = mostly about -30% to -49%
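Secreted IL-1B measured by AlphaLISA bead assay after 16 h compound exposure of THP-1 cells; compounds (final up to 57.5 uM) added 1 h before LPS (250 ng/mL) and ATP (1.25 mM) stimulation; lower signal means less secretion.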
Chronic BCR inh = inhibitors of chronic active B-cell receptor signaling; Potency, µM (doses to about 46.1 µM), most hits filed as inhibitors; 0.05% of 340,000 active; ABC-DLBCL IkBa-CBG/CBR reporter, luminescence ratio, 4 h; active = well fitted inhibition curve with a large enough effect in the signal ratio, with a control signal flat, not every such curve was filed as active; inconclusive = small, poorly fitted or top-dose-only effect, or effect the other way, or a change in a side signal; the % refers to the signal ratio
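TMD8 ABC-DLBCL cells carrying doxycycline-inducible green luciferase fused to IkappaBalpha plus unfused red luciferase were exposed to compounds (up to 46 uM) for 4 hrs at 37C. Activity came from the overlap-corrected green/red luminescence ratio.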
Hits are given with their value; 0 = inactive; ? = inconclusive; - = not tested or not shown; ! = repeats disagree; [ ] = remark or other dose. Sampled rows, rich in hits. Any-hit rate of the full collection: about 19%. Unless noted, calls follow the shape of the dose curve; as a rule, active = well fitted curve in the direction sought with a large enough effect; inconclusive = small, poorly fitted or top-dose-only effect, or another doubt; inactive = no such curve, though single readings can be large; an effect the other way counts as inactive or inconclusive.

SMILES	DT40 TDP1 CPT	MCF10A rerep	SW480 rerep	DT40 TDP1 no CPT	IL-1B inflam inh	Chronic BCR inh
COc1ccc2oc(=O)cc(CN3CCN(Cc4ccccc4)CC3)c2c1	?	-	-	?	0	-
Nc1c(C(=O)Nc2cccc(Cl)c2Cl)sc2nc(-c3cccnc3)ccc12	?	5.2µM	9.2µM	?	0	0
COC(=O)[C@@]12C[C@@H](CC(=O)NCc3ccccc3)C(=O)N(Cc3ccccc3)C1=CCC(C)(C)C2	20.6µM	-	-	?	-59.8	-
Cc1ccc2nc(-c3ccc(Cl)cc3)c(Cc3ccccn3)n2c1	18µM	-	-	16µM	0	-
O=C(C1CCCN(S(=O)(=O)c2ccc(Cl)cc2)C1)N(Cc1cccs1)C1CC1 (centres undefined)	?	0	0	18µM	?	?
CC1(c2ccc([N+](=O)[O-])cc2)CC(C)(C)N(C(=O)c2ccccc2)c2ccccc21 (centres undefined)	-	-	-	-	-	0
O=C(O)[C@H]1/C(=C/CO)O[C@@H]2CC(=O)N21	0	-	-	0	-	-
O=C(CN1C(=O)/C(=C/c2ccc(Cl)cc2)SC1=S)NC1C=CS(=O)(=O)C1 (centres undefined)	6.5µM	0	?	5.8µM	0	0
COc1ccc(CCNC(=O)[C@H](C)N2C(=O)N3CCc4c([nH]c5ccccc45)[C@@]3(C)C2=O)cc1	21µM	0	0	16µM	?	?
CN(CC(=O)Nc1ccc(F)cc1)C(=O)CSc1nnc(Cc2ccccc2)o1	?	0	0	0	0	0
COc1ccc(C(=O)NCC(=O)N=Nc2c(O)n(C)c3ccccc23)cc1OC	0	0	0	0	?	0
O=C(Cn1cnc2c(oc3ccccc32)c1=O)Nc1ccc(F)cc1F	0	-	-	0	-	-
Cc1cccc(N2CCN(C(=O)C3CCN(Cc4nc(-c5ccc(Cl)cc5)oc4C)CC3)CC2)c1C	?	-	-	?	-	0
O=C(Nc1ccc(F)c(Cl)c1)Nc1c[nH]c(=O)[nH]c1=O	0	-	-	0	-	-
CCc1ccccc1NC(=O)C1CCN(S(C)(=O)=O)CC1	0	0	0	0	0	-
COc1ccc(NC(=O)CC2C(=O)N(c3ccc(C)cc3)C(=O)N2C2CCCC2)cc1 (centres undefined)	?	-	-	0	-	-
COc1ccc2nc(Nc3nc(C)c(CCC(C)C)c(=O)[nH]3)nc(C)c2c1	?	0	0	18µM	?	0
C#CCOCCOCCOCCNc1nc(N2CCN(C(=O)[C@H](CCCCN)n3cc(CN)nn3)CC2)nc(N2CCN(C(=O)[C@H](CCCN=C(N)N)n3cc(C(N)[C@H](C)CC)nn3)CC2)n1 (some centres undefined)	0	0	0[9.22 µM]	0	0	?
Cc1c(Cl)cccc1NC(=O)Nc1cc(C(C)(C)C)on1	?	0	0	15µM	0	0
CCc1ccc(NC(=O)Cn2c(-c3cncs3)nc3ccccc32)cc1	?	-	-	14.6µM	-	-
CCOC(=O)c1c(NC(=O)C2=C(C)NC(=S)NC2c2ccc(C)cc2)sc(C)c1C (centres undefined)	?	?	0	13µM	-76	0
Cc1cc(Cl)ccc1NC(=S)NCCc1ccc(Cl)cc1	?	0	?	?	0	0
COc1cc(C2CC(=O)Nc3cc4c(cc32)OCCO4)cc(OC)c1O (centres undefined)	?	-	-	21µM	-	-
COc1ccc(S(=O)(=O)N(C)C[C@H]2Oc3ncc(Br)cc3C(=O)N([C@@H](C)CO)C[C@@H]2C)cc1	?	-	-	12µM	0	-
O=C(O)CCN1CCc2ccccc2C1c1ccncc1 (centres undefined)	0	0	0	0	0	0
SMILES	DT40 TDP1 CPT	MCF10A rerep	SW480 rerep	DT40 TDP1 no CPT	IL-1B inflam inh	Chronic BCR inh
COc1ccc([C@H]2CC(=O)C=C(c3cc(OC)ccc3OC)C2)cc1	13µM	?	?	15µM	0	0
C[N+](C)(CC#Cc1ccccc1)CC(=O)c1ccccc1	18µM	0	0	16µM	0	0
CCOP(=O)(OCC)C(Nc1ccccc1)c1cccnc1 (centres undefined)	0	0	0	0	0	0
CC(=O)Nc1ccc(S(=O)(=O)N(C)CC(=O)OC(C)C(=O)NC2(C#N)CCCCC2)cc1 (centres undefined)	0	-	-	0	0	-
COc1cccc(CNC(=O)c2oc3c(c2C)-c2nn(Cc4cccc(Cl)c4)cc2CC3)c1	?	-	-	18µM	-	-
Cc1ccc(S(=O)(=O)N2CCOC2CNC(=O)C(=O)NCCN2CCOCC2)cc1 (centres undefined)	0	0	0	0	0	0
Cc1ccccc1NC(=O)Cn1c(=O)oc2cc(Br)ccc21	?	-	-	13µM	-	?
Cc1ccn2c(NC(=O)c3ccccc3)c(-c3ccccc3)nc2c1	0	0	0	0	0	?
CCCNC(=O)N(C)C[C@H]1Oc2ncc(C#CCc3ccccc3)cc2C(=O)N([C@H](C)CO)C[C@H]1C	29µM	-	-	10µM	0	-
O=C(NCC1CCC2(CCN(Cc3ccccc3O)CC2)O1)C1CCCO1 (centres undefined)	0[9.04 µM]	-	-	0	-	-
O=C(NNC(=O)C1CC(c2cccs2)=NO1)Nc1ccccc1 (centres undefined)	0	0	0	0	0	0
Cc1cccnc1Nc1nc(-c2ccccn2)cs1	0.13µM	9.2µM	?	0.146µM	-111.5	?
Fc1ccc(-c2nc3c4ccccc4ccn3c2Cc2ccccc2)cc1	0	-	-	?	0	-
CN(CC(=O)N1CCc2ccccc21)S(=O)(=O)c1ccc(Cl)cc1	0	0	0	0	0	?
CCCCN1C(=O)C(=O)c2cc(Cl)ccc21	1µM	23µM	?	0.82µM	0	?
O=C(Nc1ccc2c(c1)N(C1CCCC1)C(=O)c1ccccc1S2)c1cccc(F)c1	?	-	-	18µM	-	0
Cc1cc(/C=C2/NC(=O)N(c3ccccc3)C2=O)c(C)n1-c1cccnc1	26µM	0	0	?	-83	0
COc1c(C=O)c2c(c(OC)c1OC)-c1ccc(OC)c(=O)cc1C(NC(C)=O)CC2 (centres undefined)	0.0082µM	?	0.1µM	0.015µM	0	-
COc1ccc(/C=C/C(=O)c2ccc3c4c(cccc24)CC3)cc1OC	21µM	18µM	?	16µM	0	?
NCCCn1cnc2ccccc21	0	0.58µM	0	0	0	?
O=C(C1=C(O)C(=O)N(CC2CCCO2)C1c1ccccc1)c1ccco1 (centres undefined)	0	0	0	0	0	0
C#CCOCCOCCOCCNc1nc(N2CCN(C(=O)[C@H](CC(N)=O)n3cc(C(N)[C@@H](C)CC)nn3)CC2)nc(N2CCN(C(=O)[C@H](CCC(=O)O)n3cc([C@@H](N)CCCCN)nn3)CC2)n1 (some centres undefined)	0	0	0	0	0	0
CCCC1(C(=O)OCC)NC(c2ccco2)C2C(=O)N(C)C(=O)C21 (centres undefined)	0	0	0	0	0	0
